Assay results taken from PubChem BioAssay (NCATS).
Records with an inconclusive call do not appear. Unmarked numbers belong to inactive results. Calls of active or inactive are those of the source. Calls follow the shape of the dose curve; as a rule, active = well fitted cell-killing curve with a large enough effect; inconclusive = small, poorly fitted or top-dose-only effect; inactive = flat fitted curve, though single readings scatter.

assay: Cell Viability - LYMP1-002 - Assay at 16 hr (AID 948); details: LYMP1-002 lymphoblastoid cell viability; series mostly up to 92.2 µM; activity change, negative = cytotoxicity: at the top concentration;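 as to activity change, negative = cytotoxicity: 0% = DMSO alone and full effect = 92 µM tetraoctylammonium bromide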
Text: NIH Chemical Genomics Center [NCGC]
NIH Molecular Libraries Screening Centers Network [MLSCN]
National Institutes of Environmental Health Sciences [NIEHS]
National Toxicology Program [NTP]
We have developed a 1536-well cell-based assay for quantitative high throughput screening (qHTS) against a number of cell lines to determine in vitro cytotoxicity of small molecules. This particular assay uses a human lymphoblastoid cell line (LYMP1-002) purchased from Coriell Institute for Medical Research.
NCGC Assay Protocol Summary:
The CellTiter-Glo luminescent cell viability assay (Promega) is a homogeneous method to measure the number of viable cells in culture. The end point readout of this assay is based on quantitation of intracellular ATP, an indicator of metabolic activity, using the luciferase reaction. Luciferase catalyzes the oxidation of beetle Luciferin to oxyluciferin and light in the presence of ATP. The luminescent signal is proportional to amount of ATP present.
Using the CellTiter-Glo luminescent cell viability assay, the amount of cellular ATP was measured in the lymphoblastoid cell line with complete culture medium following compound treatment for 16 hours. The assay was performed in opaque white Kalypsys 1536-well plates. In the screen, tetraoctylammonium bromide was used as positive control. Library compounds were measured for their ability to cause acute toxicity in the cell line, as reflected by a decrease in intracellular ATP levels, in a concentration-dependent manner. […] AC50 values were determined from concentration-response data modeled with the standard Hill equation.
qHTS protocol for CellTiter Glo lymphoblastoid cellular assay
[Step] [Parameter] [Value] [Description]
1. Reagent; 5 uL; 2500 lymphoblastoid cells/well
2. Time; 5 hr; 37 C incubation
4. Controls; 23 nL; Tetraoctylammonium bromide 6.4pM to 92 uM
5. Time; 16 hr; 37 C incubation
6. Reagent; 5 uL; CellTiter Glo reagent
7. Time; 30 min; Room Temperature
8. Detection; Luminescence; Viewlux plate reader
Keywords: cell viability, cytotoxicity, lymphoblastoid cell line, luminescence, NTPHTS, NTPHTS_NCGC, NIEHS, DSSTox, MLSMR, MLSCN, NIH Roadmap, qHTS, NCGC
Potency is read from the fitted curve at half-maximal effect.

SMILES | activity change, negative = cytotoxicity [%] | Potency
Cc1cc(CC(=O)O)n(C)c1C(=O)c1ccc(Cl)cc1 | -3.15 | –
C[C@]12C[C@H](O)[C@H]3[C@@H](CCC4=CC(=O)CC[C@@]43C)[C@@H]1CC[C@@H]2C(=O)CO | -9.26 | –
Oc1cccc(O)c1 | -5.57 | –
Cc1cc2nc3c(=O)[nH]c(=O)nc-3n(C[C@H](O)[C@H](O)[C@H](O)CO)c2cc1C | -15.5 | –
NCCNCCNCCN | -5.77 | –
O=C1O[C@H]([C@@H](O)CO)C(O)=C1O | -1.45 | –
NC(=O)c1ncn([C@@H]2O[C@H](CO)[C@@H](O)[C@H]2O)n1 | -10.7 | –
NC(=O)N/N=C/c1ccc([N+](=O)[O-])o1 | -12.5 | –
NCCNCCNCCNCCN | -3.95 | –
O=C1c2c(O)cccc2Cc2cccc(O)c21 | -2.57 | –
COc1ccccc1O | – | inactive
[Cl][In]([Cl])[Cl] | 0.832 | –
CCCCOC(=O)c1ccc(O)cc1 | -5.31 | –
CN(C)CCC=C1c2ccccc2CCc2ccccc21 | -18.2 | –
CC1(C)[C@@H]2CC[C@@]1(C)C(=O)C2 | -6.66 | –
Cc1c(O)cccc1C(=O)N[C@@H](CSc1ccccc1)[C@H](O)CN1C[C@H]2CCCC[C@H]2C[C@H]1C(=O)NC(C)(C)C | – | 50.1 µM (active)
Nc1ccc(S(=O)(=O)Nc2nccs2)cc1 | 0.646 | –
CC12CCC(CC1)C(C)(C)O2 | 1.22 | –
CCCCCCCCCCCCOS(=O)(=O)O | – | inactive
